# Results as given in ChEMBL document CHEMBL3988442, “University of Dundee, Small-Polar-MMV Screening Library” (2021).
# Out of some 38,000 compounds screened, about 1,200 (3.2%) showed an effect of 50% or more. The median lay at about -58%. Only a selection was taken, and strong results are over-represented in it overall.
# System: Plasmodium falciparum
# Test: Calibr Malaria Delayed Death Assay SOP
# Format: functional, organism-based
# Design: scale not given: in the data most compounds retested in dose-response had high values
# Conditions: concentration 4.99e-06 (unit not given; other assays of the set use mol/L)
row,SMILES,Percent Effect [%]
1,O=C(O)c1cccc(N2CCC(Oc3cccc(F)c3)CC2)n1,-36.51
2,COCC(=O)NC1CC2(CCN(CCO)CC2)c2ccccc21.O=C(O)C(F)(F)F (stereo not drawn),-47.31
3,Cc1cc(NC(=O)N(C)CCN2CCN(c3ccccc3)CC2)on1,-52.94
4,CC(=O)N(C)CC(=O)NCC1(c2cccc(C)c2)CCCC1,-51.91
5,CC(C)n1c(=O)c2ccccc2n(CCN(C)C)c1=O.Cl,33.53
6,Cc1ccc([C@]2(O)CC[C@H]3CN(Cc4ccc(Cl)cc4Cl)C[C@H]32)nc1,64.98
7,O=C(Nc1cccc(OCC(F)F)n1)c1ccncc1,-44.55
8,O=c1cc(CN(Cc2ccco2)C2CC2)nc2ccc(Br)cn12,-50.29
9,CC(C)n1ccnc1C1CCN(C(=O)c2cc[nH]n2)CC1,-87.6
10,COc1cccc([C@@H]2CCN(Cc3ccc4ccccc4n3)C[C@H]2O)c1,-19.61
11,Cc1sc2nc(C(F)(F)F)nc(N3CCC(NS(C)(=O)=O)CC3)c2c1C,27.92
12,CCc1[nH]c2c(CNc3cncc(C(=O)N(C)C)n3)cc(F)cc2c1C,-100.3
13,O=C(CCn1cncn1)NC1CCc2nccn2C1 (stereo not drawn),-109.9
14,O=C(CN(CC(O)c1ccc(F)cc1)C1CC1)Nc1cccnc1 (stereo not drawn),-24.09
15,CCN1CCN(c2ccc(F)cc2C(C)NCc2cscn2)CC1 (stereo not drawn),80.23
16,CC(C)CN1C[C@H]2N(c3ncccn3)CCC[C@@]2(C(=O)NCC2CC2)C1,-72.47
17,O=C(O)C(F)(F)F.O=C(O)C(F)(F)F.O=C(O)C(F)(F)F.OCCN1CCC2(CC1)CC(NCc1ccccn1)c1ccccc1O2 (stereo not drawn),70.8
18,COc1c(C(N)=O)cn(C)c1-c1nc2cc(NC(C)=O)ccc2n1C,-29.86
19,CCCNS(=O)(=O)c1ccc2[nH]c(=O)cc(C)c2c1,-19.76
20,CCn1ncc(-c2cc(C(F)(F)F)nc(N3CCC(N)CC3)n2)c1C,64.36
21,COc1cc(NC(=O)c2ccc(Cl)cc2F)c(C(=O)N(C)C)cc1OC,-107.3

row,SMILES,Percent Effect [%]
1,CC(C)NC(=O)N1CCN(C(=O)NC(C)C)CC2(CNC(=O)C2)C1,-54.94
2,Cc1nccc(-c2cccc(NCC(=O)NCC(=O)N3CCCC3)c2)n1,-89.65
3,COc1cc(-c2cccc3c2OC(CN)C3)cc(OC)c1OC (stereo not drawn),46.68
4,COCC1CC2(CCN(CC3CC3)CC2)CN1Cc1ccccn1.O=C(O)C(F)(F)F.O=C(O)C(F)(F)F (stereo not drawn),39.61
5,Cc1cnn(CC2CN(Cc3nnc(C4CC4)n3C)CCO2)c1 (stereo not drawn),-158.8
6,Cn1cc(CN(C(=O)c2ccc3ncsc3c2)C2CC2)cn1,-137
7,CCC(NC1CCN(S(C)(=O)=O)CC1)c1cccs1 (stereo not drawn),-138.1
8,CS(=O)(=O)NC[C@H]1Cn2c(-c3ccccc3)cnc2CO1,-22.21
9,O=C(CCN1CCCCCC1c1ccco1)N1CCOCC1 (stereo not drawn),-45.72
10,Cn1ncc(N2CCOC(CCNC(=O)CO)C2)cc1=O (stereo not drawn),-51.52
11,Cc1ccccc1CCC1CCCN(C(=O)Cc2cc(=O)[nH]c(N)n2)C1 (stereo not drawn),-123.2
12,CCC[C@H]1CN(c2nc(CO)cs2)C[C@@H]1NC(=O)C1(COC)CC1,71.28
13,COc1ccccc1C1(CNc2cn[nH]c(=O)c2Cl)CCOCC1,-35.38
14,COCCC(=O)N1CC2(CCN(Cc3ccncc3)CC2)C1,-37.67
15,CN(Cc1ccccc1OC(F)(F)F)C(=O)C1CC1,-112.4
16,Cn1cnc(C(=O)N2CC3(CCN(S(=O)(=O)c4ccccc4)C3)C2)c1,9.335
17,CN1CC2(CCN(C(=O)C3CCC3)CC2)COc2ccccc2S1(=O)=O,-31.54
18,CC(C)Cn1ncc(C(=O)NS(=O)(=O)c2ccccc2)c1C1CC1,-129.8
19,Cc1ccc(N2C[C@H]3CCC[C@@H](CN(C)C)[C@H]3C2)nn1.O=C(O)C(F)(F)F,-59.72
20,Cc1c(C(C)NC2CSCCSC2)cnn1-c1ccc(F)cc1F (stereo not drawn),-8.599
21,CCOc1ccccc1NC(=O)NCCc1ccoc1,-120.2

row,SMILES,Percent Effect [%]
1,CCc1ccc(NC(=O)N2C[C@H]3C[C@H](C(=O)NC(C)C)[C@@H](C2)O3)cc1,25.32
2,NC(=O)C1CCN(C(=O)NC2CCN(CC3CCCC3)C2)CC1 (stereo not drawn),-59.5
3,CN1CCC2(CCN(S(=O)(=O)c3ccc(-c4cnco4)s3)CC2)C1,67.52
4,Cn1cc(CN2C[C@H]3CCC[C@@]3(COCC3CC3)C2)cn1.O=C(O)C(F)(F)F,51.84
5,Cc1ccc(CN2Cc3nccn3CC(CN(C)C)C2)s1.O=C(O)C(F)(F)F.O=C(O)C(F)(F)F (stereo not drawn),-55.03
6,CCc1cnc(N)nc1N1CCCC2(CCOCC2)C1,-153.3
7,Cc1nnc(C(NS(=O)(=O)c2cc(F)c(C)cc2F)C(C)C)[nH]1 (stereo not drawn),-26.37
8,Cn1cc(NS(=O)(=O)CC2CCCCO2)cn1 (stereo not drawn),-113.3
9,Cc1nccc(CN2CC[C@H](Oc3cccc(F)c3)[C@@](C)(O)C2)n1,-32.63
10,CC(C)CN1CCCC1c1ccc(C(=O)Nc2cn(C)nn2)s1 (stereo not drawn),51.14
11,FC(F)(F)C1CN(Cc2cccc(OCc3ccccn3)c2)CCO1 (stereo not drawn),-40.76
12,O=S(=O)(NCCCn1cccn1)c1ccc2c(c1)CCC2,-131.9
13,COc1ccc(CN2CCC3(CC2)CN(c2ccccn2)CCO3)cc1.O=C(O)C(F)(F)F.O=C(O)C(F)(F)F,60.62
14,COc1c(C)cnc(CN2CCC(C(=O)N(C)C)CC2)c1C,-25.53
15,O=C1OCCN1CCCN1CCCC1c1ccc(O)cc1 (stereo not drawn),-1.685
16,CS(=O)(=O)N1CCCC(Cc2cncc(Br)c2)CC1 (stereo not drawn),-9.475
17,CCS(=O)(=O)N1CCC2(CN(Cc3ccc(C)o3)C2)C1,-57.27
18,CC(C)(C)[S+]([O-])CCNC(=O)c1ccc(Cl)c2cccnc12 (stereo not drawn),-47.19
19,CCc1nnc(SCc2cc(=O)n3c4c(sc3n2)CCCC4)[nH]1,-134.4
20,COc1ccc(CN2CCOC[C@H](Oc3cccnc3)C2)cc1,-114.4
21,CS(=O)(=O)NC1CC2(CCN(CCF)CC2)Oc2ccccc21.O=C(O)C(F)(F)F (stereo not drawn),-76.24
